Ten compounds from PubChem BioAssay (NCI) can be followed below.

Experiment in all cases: NCI-60 one-dose screen, 48 h (100 = growth as untreated, 0 = no growth, -100 = all killed)
In one assay the test system is NCI-H226 lung. Particulars: 10 µM unless noted.
For the next assay, the system named is HOP-62 NSCLC. To be noted: 10 µM unless noted.
The test system of the next assay is HOP-92 NSCLC. To be noted: 10 µM unless noted.
In another assay the test system is NCI-H522 lung. Particulars: 10 µM unless noted.
The subject of another assay is K-562 leukemia. To be noted: 10 µM unless noted.
A further assay deals with SF-295 CNS. Particulars: 10 µM unless noted.
Another assay relates to SNB-19 CNS. To be noted: 10 µM unless noted.
In a further assay the test system is SK-MEL-5 melanoma. To be noted: 10 µM unless noted.
In a further assay the test system is LOX IMVI melanoma. Particulars: 10 µM unless noted.
A further assay relates to EKVX NSCLC. To be noted: 10 µM unless noted.
Another assay deals with CCRF-CEM leukemia. Particulars: 10 µM unless noted.
In another assay the test system is MOLT-4 leukemia. Particulars: 10 µM.
The test system of the next assay is RPMI-8226 leukemia. Particulars: 10 µM unless noted.
In a further assay the test system is HCC-2998 colon. To be noted: 10 µM unless noted.
The test system of a further assay is NCI-H322M lung. To be noted: 10 µM unless noted.
Another assay relates to HCT-15 colon. To be noted: 10 µM.
The next assay has as its system TK-10 renal. Particulars: 10 µM unless noted.
The subject of the next assay is SR leukemia. To be noted: 10 µM.
In another assay the test system is IGROV1 ovarian. Particulars: 10 µM.

This is part of a sample that, as a whole, favours compounds with a hit. Of some 83,000 tested, about 20% had one in any assay.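 Negative percent growth values reflect cell death: -40 means 40% of the cells present at the start died, and -100 means all died.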 A number with no mark means an inactive call. The source made the active and inactive calls. The calls were made as follows: active = growth percent below 10; inactive = the rest.

`NC(=O)C(Br)CBr` (stereo not given): the growth is -18.8% (active) with NCI-H226 lung; -40.8% (active) in the assay with HOP-62 NSCLC; -83.7% (active) in the assay with HOP-92 NSCLC; -81.7% (active) in the assay on NCI-H522 lung; -50.1% (active) with K-562 leukemia; 81.1% in the assay on SF-295 CNS. For the same compound, the growth in the assay on SNB-19 CNS was 80.1%; in the assay with SK-MEL-5 melanoma it was 55.6%; in the assay on LOX IMVI melanoma it was 3.13% (active); in the assay on EKVX NSCLC it was -73.1% (active); with CCRF-CEM leukemia, -12.1% (active); with MOLT-4 leukemia, -62.1% (active). For the same compound, the growth is -39.3% (active) with RPMI-8226 leukemia and 38.4% with HCC-2998 colon.
On to `O=S(=O)(F)c1ncnc2nc[nH]c12`, for which the growth in the assay with NCI-H226 lung was 89.6%; in the assay on NCI-H322M lung, 97.9%; in the assay with HOP-62 NSCLC, 86.5%; with K-562 leukemia, 92.3%; in the assay on SF-295 CNS, 104%; in the assay on HCT-15 colon, 98.3%. Moreover, the growth was 93.4% in the assay on SNB-19 CNS; 96.2% in the assay on SK-MEL-5 melanoma; 85.8% in the assay on LOX IMVI melanoma; 103% in the assay with EKVX NSCLC; 103% in the assay with TK-10 renal; 101% in the assay on CCRF-CEM leukemia. Moreover, the growth is 89.2% with MOLT-4 leukemia and 101% with HCC-2998 colon.
Regarding `O=C(O)c1nn(Cc2ccc(Cl)cc2)c2ccccc12`, the growth was 101% in the assay with NCI-H226 lung; 127% in the assay on NCI-H322M lung; 108% with HOP-62 NSCLC; 104% with K-562 leukemia; 96.7% in the assay with SNB-19 CNS; 97.2% with SK-MEL-5 melanoma. For the same compound, the growth in the assay with LOX IMVI melanoma is 101%; in the assay with TK-10 renal, 123%; in the assay on CCRF-CEM leukemia it was 98.7%; with MOLT-4 leukemia it was 111%; in the assay with SR leukemia, 97.3%; in the assay with RPMI-8226 leukemia, 98.4%. Further, the growth is 122% with IGROV1 ovarian and 120% with HCC-2998 colon.
Take `NCCc1cc(O)c(O)cc1O`: the growth was 99.1% in the assay on NCI-H226 lung; 105% in the assay on HOP-62 NSCLC; 85.4% in the assay with HOP-92 NSCLC; -11.5% (active) with NCI-H522 lung; 102% with K-562 leukemia; 106% in the assay on SF-295 CNS. Also, the growth in the assay with HCT-15 colon was 97.6%; in the assay with SNB-19 CNS, 100%; in the assay on SK-MEL-5 melanoma it was 98.5%; in the assay with LOX IMVI melanoma it was 101%; in the assay with EKVX NSCLC, 102%; in the assay with CCRF-CEM leukemia it was 65.7%. Also, the growth was 98% in the assay with SR leukemia, 48.4% with RPMI-8226 leukemia and 103% in the assay on HCC-2998 colon.
Consider `CC1(CF)NC(=O)NC1=O` (stereo not given), for which the growth was 119% with NCI-H226 lung; 107% in the assay with HOP-62 NSCLC; 84.4% with HOP-92 NSCLC; 122% in the assay on NCI-H522 lung; 107% in the assay with K-562 leukemia; 118% in the assay on SF-295 CNS. Also, the growth is 105% in the assay on HCT-15 colon; 97.9% in the assay with SNB-19 CNS; 114% in the assay with SK-MEL-5 melanoma; 100% in the assay on LOX IMVI melanoma; 104% in the assay on EKVX NSCLC; 128% in the assay with TK-10 renal. Besides, the growth is 95.7% with CCRF-CEM leukemia; 98.4% in the assay with MOLT-4 leukemia; 115% with SR leukemia; 108% in the assay on RPMI-8226 leukemia; 102% with HCC-2998 colon.
Regarding `COc1cc(C2CC(=O)Nc3nc(N)[se]c32)cc(OC)c1OC` (stereo not given), the growth was 103% in the assay on NCI-H226 lung; 70.9% in the assay on HOP-62 NSCLC; 138% in the assay with HOP-92 NSCLC; 107% with NCI-H522 lung; 83.9% in the assay on K-562 leukemia; 7.05% (active) with SF-295 CNS. In addition, the growth in the assay on HCT-15 colon was 109%; with SNB-19 CNS it was 52.1%; in the assay on SK-MEL-5 melanoma it was 99%; in the assay with LOX IMVI melanoma, 105%; in the assay with EKVX NSCLC, 90%; in the assay with MOLT-4 leukemia it was 82.7%. Further, the growth in the assay with SR leukemia was 65.8%; in the assay on RPMI-8226 leukemia, 101%; in the assay on HCC-2998 colon, 107%.
Take `COc1ccc2c(c1)NC1=C(C(=O)OC1)C2c1cc(OC)c(OC)c(OC)c1` (stereo not given): the growth in the assay on NCI-H226 lung is 49.6%; with HOP-62 NSCLC it was 44.2%; in the assay on HOP-92 NSCLC, 5.87% (active); in the assay on NCI-H522 lung, -26.2% (active); with K-562 leukemia, 7.31% (active); in the assay on SF-295 CNS, 1.12% (active). Also, the growth with HCT-15 colon is 15.3%; with SNB-19 CNS, 47.3%; in the assay on SK-MEL-5 melanoma, -49.1% (active); with LOX IMVI melanoma, 11.9%; in the assay with EKVX NSCLC it was 53.8%; with CCRF-CEM leukemia, 6.76% (active). For the same compound, the growth was 5.82% (active) with MOLT-4 leukemia; 5.65% (active) in the assay with SR leukemia; 12.6% in the assay with RPMI-8226 leukemia; 12% in the assay with IGROV1 ovarian; 10.9% in the assay on HCC-2998 colon.
As to `CCCC(C)(C)c1ccc2c(c1)OC(C)(C)[C@@H]1CC=C(C)C[C@@H]21`, the growth with NCI-H226 lung is 98.3%; in the assay with HOP-62 NSCLC, 90.4%; with HOP-92 NSCLC, 100%; in the assay on NCI-H522 lung, 93.2%; with K-562 leukemia, 92.3%; in the assay with SF-295 CNS, 101%. The growth in the assay on HCT-15 colon was 107%; with SNB-19 CNS it was 103%; with SK-MEL-5 melanoma, 102%; in the assay with EKVX NSCLC, 106%; in the assay on TK-10 renal, 107%; in the assay on CCRF-CEM leukemia, 84.2%. Besides, the growth is 95.6% in the assay on MOLT-4 leukemia; 95.7% in the assay with SR leukemia; 92.9% in the assay on RPMI-8226 leukemia; 95.7% in the assay with IGROV1 ovarian; 109% in the assay with HCC-2998 colon.
As to `O=C(CCF)c1ccc(O)cc1`, the growth in the assay with NCI-H226 lung is 105%; in the assay with NCI-H322M lung, 101%; with HOP-92 NSCLC, 100%; with NCI-H522 lung it was 87.6%; with K-562 leukemia, 98.9%; in the assay with SF-295 CNS, 100%. Also, the growth in the assay on HCT-15 colon is 102%; in the assay on SNB-19 CNS it was 96.2%; in the assay on SK-MEL-5 melanoma it was 117%; with EKVX NSCLC it was 99.3%; in the assay with TK-10 renal, 106%; in the assay with CCRF-CEM leukemia, 95%. Moreover, the growth in the assay with MOLT-4 leukemia is 100%; in the assay on SR leukemia, 96%; in the assay on RPMI-8226 leukemia, 97.5%; in the assay with IGROV1 ovarian it was 100%; in the assay with HCC-2998 colon, 108%.
As for `CNC(=O)Oc1cc(C(C)C)ccc1Sc1ccc(C(C)C)cc1OC(=O)NC`, the growth with NCI-H226 lung is 83.2%; in the assay with HOP-62 NSCLC, 75.9%; with HOP-92 NSCLC it was 89%; with NCI-H522 lung it was 75.7%; in the assay with K-562 leukemia, 25.6%; in the assay on SF-295 CNS, 26.9%. In addition, the growth is 28.6% in the assay with HCT-15 colon; 79% in the assay with SNB-19 CNS; 33.1% in the assay on SK-MEL-5 melanoma; 69.1% in the assay with EKVX NSCLC; 36.5% in the assay on CCRF-CEM leukemia; 26.8% in the assay with MOLT-4 leukemia. Besides, the growth in the assay with SR leukemia was 15.8%; in the assay with RPMI-8226 leukemia it was 51.2%; in the assay with HCC-2998 colon it was 104%.
